In PubChem BioAssay (NCI):
About 79,000 compounds went through this panel and 15% of them were active in at least one assay; those are over-represented in the sample as a whole. Calls of active or inactive are those of the source. No stated cut-off is given here; in the data, active means growth inhibition above about 70%; inactive means the rest.

Legend:
[1] = NCI Yeast Anticancer Drug Screen. Data for the rad52 strain (AID 147);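 further: 0% = growth of vehicle-treated control cultures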; conditions: S. cerevisiae rad52 mutant growth inhibition, active compounds read high
Outline: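 The repair-mutant yeast strain was incubated with compounds, then growth was read and inhibition derived relative to vehicle.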

[2] = NCI Yeast Anticancer Drug Screen. Data for the wt1 strain (AID 149);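 further: 0% = growth of vehicle-treated wt1 cultures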; conditions: S. cerevisiae wt1 strain (SPY 50644) growth inhibition, active compounds read high
Outline: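 Using yeast strain wt1, compound-induced growth inhibition was determined against vehicle-treated cultures.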

[3] = NCI Yeast Anticancer Drug Screen. Data for the rad50EPP+ strain (AID 151);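 further: 0% = growth of vehicle-treated control cultures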; conditions: S. cerevisiae rad50 mutant strain, active compounds read high
Outline: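 Vehicle-normalised growth inhibition; rad50EPP+ yeast strain, altered in DNA damage repair, compound-treated.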

[4] = NCI Yeast Anticancer Drug Screen. Data for the mgt1 strain (AID 153); conditions: S. cerevisiae mgt1 mutant growth inhibition, active compounds read high
Outline: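 Vehicle-normalized growth inhibition is determined in mgt1 yeast, a strain selected for a defined alteration in DNA repair or cell cycle control.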

[5] = NCI Yeast Anticancer Drug Screen. Data for the rad50 strain (AID 155);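 further: 0% = growth of vehicle-only cultures of the same strain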; conditions: S. cerevisiae rad50 strain growth inhibition, active compounds read high
Outline: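 Relative growth inhibition (compound vs vehicle) was measured in yeast with a defined repair-gene alteration.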

[6] = NCI Yeast Anticancer Drug Screen. Data for the mec2-1 strain (AID 157); conditions: S. cerevisiae mec2-1 strain, active compounds read high
Outline: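 Mutant yeast (mec2-1) grown with compound; growth inhibition relative to vehicle control reported.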

[7] = NCI Yeast Anticancer Drug Screen. Data for the rad14 strain (AID 159);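 further: 0% = growth of vehicle-treated control cultures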; conditions: S. cerevisiae rad14 strain growth inhibition, active compounds read high
Outline: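 Screen for anticancer potential: a yeast strain altered in DNA damage repair is grown with compound, and reduced growth is quantified against vehicle controls.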

[8] = NCI Yeast Anticancer Drug Screen. Data for the sgs1 mgt1 strain (AID 161);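 further: 0% = growth of cultures given vehicle only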; conditions: S. cerevisiae sgs1 mgt1 strain, active compounds read high
Outline: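 Growth of a repair-deficient yeast mutant was monitored after compound treatment and expressed as inhibition relative to vehicle-treated cultures.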

[9] = NCI Yeast Anticancer Drug Screen. Data for the CLN2oe strain (AID 163);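 further: 0% = growth of vehicle-only control cultures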; conditions: S. cerevisiae CLN2oe strain, active compounds read high
Outline: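 Compounds are applied to yeast harbouring a defined cell-cycle control change; reduced growth compared with vehicle-treated controls gives the value.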

[10] = NCI Yeast Anticancer Drug Screen. Data for the cln2 rad14 strain (AID 165);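 further: 0% = growth equal to vehicle treated cultures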; conditions: S. cerevisiae cln2 rad14 strain, active compounds read high
Outline: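 Readout is yeast growth inhibition versus vehicle-treated controls, using a strain with cln2 and rad14 alterations exposed to compound.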

[11] = NCI Yeast Anticancer Drug Screen. Data for the bub3 strain (AID 167); conditions: S. cerevisiae bub3 mutant strain, active compounds read high
Outline: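 Screening used yeast with an engineered genetic alteration affecting cell cycle control. Compound-exposed cultures were compared with vehicle cultures, and reduced growth was taken as inhibition.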

[12] = NCI Yeast Anticancer Drug Screen. Data for the wt2 strain (AID 169);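 further: 0% = growth of vehicle-treated yeast cultures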; conditions: S. cerevisiae wt2 strain growth inhibition, active compounds read high
Outline: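 Against vehicle-treated controls, the growth of yeast exposed to each compound was compared, and the inhibition was recorded.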

[13] = NCI Yeast Anticancer Drug Screen. Data for the mlh1 strain (AID 171);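 further: 0% = growth of vehicle-treated control cultures of the same strain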; conditions: S. cerevisiae mlh1 strain growth inhibition, active compounds read high
Outline: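 Measured: yeast growth. Reference: vehicle-treated controls. Organism: strain with a defined alteration affecting DNA damage repair or cell cycle control, treated with compound.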

[14] = NCI Yeast Anticancer Drug Screen. Data for the sgs1 strain (AID 173);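 further: 0% = growth of vehicle-only control cultures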; conditions: S. cerevisiae sgs1 mutant, active compounds read high
Outline: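 Each compound was added to cultures of the altered yeast strain. Growth was recorded, and inhibition was derived by comparison with vehicle controls.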

[15] = NCI Yeast Anticancer Drug Screen. Data for the mlh1 rad18 strain (AID 175); conditions: S. cerevisiae mlh1 rad18 strain growth inhibition, active compounds read high
Outline: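 Genetically defined yeast (DNA repair-deficient) exposed to compounds; growth inhibition determined relative to vehicle.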

[16] = at 5.0 µM (retest, dose inferred, filed as 0.5)
[17] = at 50.0 µM (retest, dose inferred, filed as 5.0)

Measured: growth inhibition

O=C(Nn1c(-c2ccccc2)nc2ccccc2c1=O)c1ccc(CS)cc1
inactive: [1]; at 1.2 µM 5% | [1]; at 3.7 µM 20% | [1]; at 11.0 µM 12% | [1]; at 33.0 µM 53% | [2]; at 1.2 µM -4% | [2]; at 3.7 µM -6% | [2]; at 11.0 µM -1% | [2]; at 33.0 µM 23% | [3]; at 1.2 µM -2% | [3]; at 3.7 µM 6% | [3]; at 11.0 µM 5% | [3]; at 33.0 µM 31% | [4]; at 1.2 µM -9% | [4]; at 3.7 µM -19% | [4]; at 11.0 µM -17% | [4]; at 33.0 µM 23% | [5]; at 1.2 µM -5% | [5]; at 3.7 µM 2% | [5]; [16] -35% | [5]; at 11.0 µM 8% | [5]; at 33.0 µM 47% | [5]; [17] 10% | [6]; at 1.2 µM -4% | [6]; at 3.7 µM -17% | [6]; [16] -23% | [6]; at 11.0 µM -15% | [6]; at 33.0 µM 24% | [6]; [17] 34% | [6]; at 50.0 µM 43.4% | [7]; at 1.2 µM -16% | [7]; at 3.7 µM -16% | [7]; at 11.0 µM -19% | [7]; at 33.0 µM 21% | [8]; [16] -11% | [8]; [17] 27% | [8]; at 50.0 µM 60.2% | [9]; at 1.2 µM -11% | [9]; at 3.7 µM 10% | [9]; at 11.0 µM 0% | [9]; at 33.0 µM 20% | [10]; [16] 19% | [10]; [17] 40% | [10]; at 50.0 µM 27.5% | [11]; at 1.2 µM -7% | [11]; at 3.7 µM -14% | [11]; [16] -12% | [11]; at 11.0 µM -13% | [11]; at 33.0 µM 47% | [11]; at 50.0 µM 50.8% | [12]; at 1.2 µM 9% | [12]; at 3.7 µM 6% | [12]; at 11.0 µM 9% | [12]; at 33.0 µM 34% | [13]; at 1.2 µM 9% | [13]; at 3.7 µM 7% | [13]; at 11.0 µM 10% | [13]; at 33.0 µM 53% | [14]; at 1.2 µM 15% | [14]; at 3.7 µM 8% | [14]; at 11.0 µM 21% | [14]; at 33.0 µM 65% | [15]; [16] -22% | [15]; at 50.0 µM 48%
active: [1]; at 100.0 µM 98% | [2]; at 100.0 µM 98% | [3]; at 100.0 µM 76% | [4]; at 100.0 µM 97% | [5]; at 50.0 µM 79.2% | [5]; at 100.0 µM 98% | [6]; at 100.0 µM 97% | [7]; at 100.0 µM 97% | [9]; at 100.0 µM 97% | [11]; [17] 81% | [11]; at 100.0 µM 98% | [12]; at 100.0 µM 98% | [13]; at 100.0 µM 98% | [14]; at 100.0 µM 98% | [15]; [17] 74%

Cn1c(-c2ccc(/C=N\N3CCN(/N=C/c4ccc(-c5c[n+]6ccsc6n5C)cc4)CC3)cc2)c[n+]2ccsc12
inactive: [1]; at 1.2 µM 14% | [1]; at 3.7 µM 19% | [1]; at 11.0 µM 20% | [1]; at 33.0 µM 16% | [2]; at 1.2 µM 5% | [2]; at 3.7 µM 18% | [2]; at 11.0 µM 14% | [2]; at 33.0 µM 17% | [3]; at 1.2 µM 30% | [3]; at 3.7 µM 51% | [3]; at 11.0 µM 49% | [3]; at 33.0 µM 59% | [4]; at 1.2 µM 17% | [4]; at 3.7 µM 27% | [4]; at 11.0 µM 25% | [4]; at 33.0 µM 25% | [4]; at 100.0 µM 69% | [5]; at 1.2 µM 21% | [5]; at 3.7 µM 33% | [5]; [16] 12% | [5]; at 11.0 µM 21% | [5]; at 33.0 µM 11% | [5]; [17] 29% | [5]; at 50.0 µM 18% | [6]; at 1.2 µM 50% | [6]; at 3.7 µM 51% | [6]; [16] 14% | [6]; at 11.0 µM 57% | [6]; at 33.0 µM 41% | [6]; [17] 53% | [6]; at 50.0 µM 30.4% | [7]; at 1.2 µM 16% | [7]; at 3.7 µM 10% | [7]; at 11.0 µM 9% | [7]; at 33.0 µM 14% | [7]; at 100.0 µM 59% | [8]; [16] 18% | [8]; [17] 58% | [8]; at 50.0 µM 25.1% | [9]; at 1.2 µM 40% | [9]; at 3.7 µM 48% | [9]; at 11.0 µM 49% | [9]; at 33.0 µM 52% | [10]; [16] 18% | [10]; [17] 18% | [11]; at 1.2 µM 17% | [11]; at 3.7 µM 26% | [11]; [16] 17% | [11]; at 11.0 µM 25% | [11]; at 33.0 µM 40% | [11]; [17] 35% | [11]; at 50.0 µM 16.4% | [12]; at 1.2 µM -43% | [12]; at 3.7 µM -40% | [12]; at 11.0 µM -31% | [12]; at 33.0 µM 0% | [13]; at 1.2 µM 33% | [13]; at 3.7 µM 32% | [13]; at 11.0 µM 19% | [13]; at 33.0 µM 47% | [14]; at 1.2 µM 29% | [14]; at 3.7 µM 32% | [14]; at 11.0 µM 32% | [14]; at 33.0 µM 46% | [15]; [16] 34% | [15]; at 50.0 µM -10.8%
active: [1]; at 100.0 µM 75% | [2]; at 100.0 µM 71% | [3]; at 100.0 µM 78% | [5]; at 100.0 µM 76% | [6]; at 100.0 µM 82% | [9]; at 100.0 µM 76% | [10]; at 50.0 µM 70.5% | [11]; at 100.0 µM 78% | [12]; at 100.0 µM 90% | [13]; at 100.0 µM 74% | [14]; at 100.0 µM 88% | [15]; [17] 73%
